In the library only some 1.1% were active in any assay of this set; here they are far more common.
NR5A2 inv ag: LRH-1 (NR5A2) inverse agonists, primary screen, cell-based, luminescence, HEK293T, StAR-luciferase reporter | Nuclear receptor subfamily 5 group A member 2 (Homo sapiens), O00482 | LRH-1 transfected, 24 h | inhibition, % at 3.6 µM | 360,000 compounds, 0.13% hits;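 active = inhibition above the mean inhibition of all tested compounds plus 3 SD, cut at about 73% in these data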
NCOA1 inh: SRC1 coactivator transcriptional activity inhibitors, primary screen, cell-based, luminescence. Nuclear receptor coactivator 1 (Homo sapiens), Q15788. HEK293 GAL4-SRC1 luciferase reporter. inhibition, % at 3.6 µM. 360,000 compounds, 0.12% hits;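 active = inhibition above the campaign mean plus 3 SD, with each screening campaign given its own cutoff, cut at about 60% in these data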
Target sequence (Q15788 whole entry, looked up, the tested form may be a part): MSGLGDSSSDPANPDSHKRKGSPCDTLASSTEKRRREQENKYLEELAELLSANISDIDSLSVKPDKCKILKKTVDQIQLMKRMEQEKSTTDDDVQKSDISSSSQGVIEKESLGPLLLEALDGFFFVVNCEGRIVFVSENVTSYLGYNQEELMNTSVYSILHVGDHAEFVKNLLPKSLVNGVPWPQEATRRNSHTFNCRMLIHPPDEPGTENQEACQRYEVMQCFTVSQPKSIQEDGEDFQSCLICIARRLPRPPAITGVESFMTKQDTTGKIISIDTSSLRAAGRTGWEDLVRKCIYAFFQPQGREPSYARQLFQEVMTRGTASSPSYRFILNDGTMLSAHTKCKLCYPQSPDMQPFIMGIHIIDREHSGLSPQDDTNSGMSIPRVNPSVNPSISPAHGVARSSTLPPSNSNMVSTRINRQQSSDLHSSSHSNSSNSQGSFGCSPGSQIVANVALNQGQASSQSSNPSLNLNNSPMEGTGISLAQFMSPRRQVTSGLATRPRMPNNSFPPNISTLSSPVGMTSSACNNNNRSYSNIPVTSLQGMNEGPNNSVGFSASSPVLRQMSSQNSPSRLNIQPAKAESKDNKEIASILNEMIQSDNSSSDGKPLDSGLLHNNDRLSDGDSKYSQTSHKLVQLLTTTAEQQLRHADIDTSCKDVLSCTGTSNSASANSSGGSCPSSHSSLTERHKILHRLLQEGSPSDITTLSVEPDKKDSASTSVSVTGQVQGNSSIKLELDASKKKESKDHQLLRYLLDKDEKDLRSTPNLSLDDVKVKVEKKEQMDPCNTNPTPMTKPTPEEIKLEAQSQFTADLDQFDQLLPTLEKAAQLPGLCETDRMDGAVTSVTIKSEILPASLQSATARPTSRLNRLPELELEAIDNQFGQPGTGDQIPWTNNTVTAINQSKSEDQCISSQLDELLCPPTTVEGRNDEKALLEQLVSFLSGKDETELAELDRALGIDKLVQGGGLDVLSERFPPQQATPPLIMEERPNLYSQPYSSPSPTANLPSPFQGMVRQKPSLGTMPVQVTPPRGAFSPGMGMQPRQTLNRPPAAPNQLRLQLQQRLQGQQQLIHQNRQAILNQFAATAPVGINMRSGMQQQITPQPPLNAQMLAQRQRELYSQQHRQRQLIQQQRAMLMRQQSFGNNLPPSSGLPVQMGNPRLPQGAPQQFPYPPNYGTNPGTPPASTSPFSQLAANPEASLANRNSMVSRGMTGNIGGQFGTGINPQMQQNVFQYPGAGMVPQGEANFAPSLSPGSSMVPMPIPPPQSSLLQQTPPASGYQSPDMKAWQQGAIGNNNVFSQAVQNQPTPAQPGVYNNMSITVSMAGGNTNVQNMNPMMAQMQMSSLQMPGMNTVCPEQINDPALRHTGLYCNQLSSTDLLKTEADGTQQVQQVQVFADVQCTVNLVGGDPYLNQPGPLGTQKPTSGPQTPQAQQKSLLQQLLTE
GalR3 antagonist: GalR3 antagonists in HEK293 cells, primary screen, cell-based, fluorescence readout; 360,000 compounds, 0.44% hits; HEK293 GalR3-CNG cAMP membrane potential fluorescence; galR3 body fused to GalR1 C-terminus; Galanin receptor type 3 (Homo sapiens), O60755; inhibition, % at 3 µM;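 active = inhibition above the screen-wide average plus 3 SD, cut at about 13% in these data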;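 also: forskolin and galanin both at EC90 stimulate the cells; cAMP rise reported by CNG channel membrane potential dye signal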
NCOA2 inhibitor: inhibition of GAL4-SRC2 driven luciferase reporter, primary screen, SRC2 inhibitor project, cell-based, luminescence | Nuclear receptor coactivator 2 (Homo sapiens), Q15596 | HEK293 GAL4-SRC2 luciferase reporter | inhibition, % at 9 µM | 370,000 compounds, 0.17% hits;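 active = inhibition above the mean inhibition of all tested compounds plus 3 SD, set per campaign, cut at about 52% in these data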
COUP-TFII inh: NR2F2 transcriptional activity inhibitors, primary screen, cell-based, luciferase reporter, HEK293T, luminescence; COUP transcription factor 2 (Homo sapiens), P24468; inhibition, % at 8.6 µM; HEK293T NGFI-A luciferase reporter; 370,000 compounds, 0.7% hits;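 active = inhibition above a per-plate cutoff, mean inhibition of test wells between control levels plus 3 SD, cut at about 38% in these data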;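 also: cells cotransfected with COUP-TFII expression vector driving the NGFI-A reporter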
SRC3 inh: SRC3 coactivator transcriptional activity inhibitors, primary screen, cell-based, luminescence. Nuclear receptor coactivator 3 (Homo sapiens), Q9Y6Q9. HEK293 GAL4-SRC3 luciferase reporter. inhibition, % at 3.6 µM. 360,000 compounds, 0.17% hits. AID 588352, 2011;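 active = inhibition above a per-campaign cutoff, the mean of all compounds plus 3 SD, cut at about 60% in these data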;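 also: higher means less SRC3-driven luciferase light from the GAL4 reporter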
GalR3 antag conf: GalR3 antagonist hit confirmation, cell-based, fluorescence, triplicate; shares compounds with GalR3 antagonist; HEK293 GalR3 CNG cAMP biosensor, membrane potential fluorescence; galR3 fused to GalR1 carboxy tail; challenged with forskolin and galanin at EC90; inhibition, % at 3 µM; 1,600 compounds, 59% hits; AID 652245, 2013;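 active = inhibition above the primary screen's cutoff, the mean inhibition of all screened compounds plus 3 SD, cut at about 13% in these data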
CNG parental: nonspecific cAMP agonists in parental HEK-CNG cells, counter-screen for GalR3 antagonist project, cell-based, fluorescence, high throughput. shares compounds with GalR3 antagonist. HEK293-CNG parental cells, cAMP membrane potential fluorescence; normalised: DMSO wells 0%, forskolin wells 100%. activation, % at 3 µM. 1,600 compounds, 10% hits; in the data active = activation above about 1.3%
VP16 Luc counter: Gal4-VP16 luciferase reporter inhibitors, counter-screen for COUP-TFII antagonist project, cell-based, luminescence, HEK293 | 2,500 compounds, 25% hits | shares compounds with COUP-TFII inh | inhibition, % at 8.5 µM | AID 687007, 2013; in the data active = inhibition above about 13%
COUP-TFII conf: NR2F2 transcriptional activity inhibitors, confirmation, cell-based, luciferase reporter, HEK293, triplicate; shares compounds with COUP-TFII inh; HEK293 NGFI-A luciferase reporter, luminescence; inhibition, % at 8.5 µM; 2,500 compounds, 45% hits;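 active = mean inhibition over three repeats above a set limit taken from the earlier primary screen, cut at about 38% in these data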
Hits are given with their value; 0 = inactive; - = no result shown.

SMILES | NR5A2 inv ag | NCOA1 inh | GalR3 antagonist | NCOA2 inhibitor | COUP-TFII inh | SRC3 inh | GalR3 antag conf | CNG parental | VP16 Luc counter | COUP-TFII conf
CCN(CC)S(=O)(=O)c1ccc(NC(=O)c2ccccc2N(C)S(C)(=O)=O)cc1 | 0 | 0 | 0 | 0 | 0 | 0 | - | - | - | -
c1ccc(CNc2ncnc3ccccc23)cc1 | 0 | 0 | 93 | 0 | 64 | 0 | 86 | 0 | 0 | 53
CCC(C)NS(=O)(=O)c1ccc(S(=O)(=O)N(CCc2ccc(OC)c(OC)c2)Cc2cccs2)cc1 (stereo not drawn) | 0 | 0 | 26.0 | 0 | 58.4 | 0 | 56.0 | 0 | 0 | 47.9
CCN(CC)S(=O)(=O)c1ccc(NC(=O)c2ccc(N(C)S(C)(=O)=O)cc2)cc1 | 0 | 0 | 103 | 0 | 68 | 0 | 104 | 0 | 0 | 53
CCCCCCCn1c2c(c(=N)c3c1CCC3)CCCC2 | 84 | 0 | 31 | 0 | 79 | 79 | 44 | 6.0 | 17 | 82
COc1ccc(OC)c(CCNC(=O)C(C)n2nc(C)c3c(C)n(-c4ccc(C)cc4)nc3c2=O)c1 (stereo not drawn) | 0 | 0 | 50 | 0 | 73 | 0 | 91 | 0 | 18 | 73
O=c1c2ccccc2nc2n1C(CSc1ccccc1)CS2 (stereo not drawn) | 0 | 0 | 0 | 0 | 0 | 0 | - | - | - | -
c1ccc(CN2CCC(Nc3nc(-c4ccccc4)nc4ccccc34)CC2)cc1 | 0 | 0 | 0 | 0 | 0 | 0 | - | - | - | -
COc1ccc(COC[C@H](C)N2C[C@@H](C)[C@H](CN(C)S(=O)(=O)c3ccc(F)cc3)OCCCC[C@H](C)Oc3ccc(NC(=O)Nc4ccccc4)cc3C2=O)cc1 | - | - | - | - | 0 | - | - | - | - | -
CC(=O)c1ccc(OCCCC(=O)Nc2ccc(Cl)c(S(=O)(=O)N3CCOCC3)c2)cc1 | 0 | 0 | 87 | 0 | 70 | 0 | 93 | 0 | 0 | 56
COCc1cn(CC(C)n2c(=O)c3ccccc3n2Cc2cc(C(C)C)no2)nn1 (stereo not drawn) | 0 | - | 0 | 0 | 0 | - | - | - | - | -
CC(=O)c1cccc(NS(=O)(=O)c2ccc(NC(=O)N3CCCCC3)cc2)c1 | 0 | 0 | 83 | 0 | 56 | 0 | 97 | 0 | 14 | 44
Cc1cc(C)nc(/N=C(\N)Nc2ccc(OCc3ccccc3)cc2)n1 | 0 | 0 | 35 | 0 | 47 | 0 | 0 | 7.8 | 0 | 0
O=C(NCc1ccncc1)c1ccc(-c2ccc(F)c(F)c2)c2ccoc12 | 0 | 0 | 29.2 | 0 | 70.1 | 0 | 0 | 0 | 0 | 41.0
CCOC(=O)C1CCN(C(=O)c2ccc(OCC(=O)Nc3cccc(C(F)(F)F)c3)c(OC)c2)CC1 | 0 | 0 | 92 | 0 | 66 | 0 | 107 | 0 | 0 | 59
COc1cc(NC(=O)c2cc(C)on2)cc(C(=O)Nc2cccc(C(F)(F)F)c2)c1 | 0 | 0 | 0 | 0 | 0 | 0 | 0 | 0 | - | -
O=C(Nc1ccc(S(=O)(=O)Nc2ccccc2)cc1)c1ccc(CN2CCOCC2)cc1 | 0 | 0 | 98 | 0 | 69 | 0 | 110 | 0 | 0 | 0
COCC1CN(CCc2ccc(F)cc2)S(=O)(=O)c2c(F)cccc2O1 (stereo not drawn) | - | - | 0 | 0 | 0 | - | - | - | - | -
COc1ccc(C2=C(C)C(N3CCN(C(=O)c4ccco4)CC3)=NS2(=O)=O)cc1 | 0 | 0 | 0 | 0 | 0 | 0 | - | - | - | -
Cc1cc(C)nc(/N=C(\N)Nc2ccc(CC(=O)OC(C)C)cc2)n1 | 0 | 0 | 86 | 0 | 51 | 0 | 58 | 1.4 | 0 | 0
CC(=O)N1c2ccc(S(=O)(=O)NCC3CCC(C(=O)Nc4cccc(C)n4)CC3)cc2CC1C (stereo not drawn) | 0 | 0 | 24.5 | 0 | 56.3 | 0 | 0 | 0 | 0 | 0
COc1cc(OC)cc(-c2cc3nc(C)c(CCC(=O)O)c(C)n3n2)c1 | 0 | 0 | 0 | 78 | 89 | 0 | - | - | 89 | 97
CC(=O)N1CCN(S(=O)(=O)c2ccc3c(c2)oc(=O)n3C)CC1 | - | - | - | 0 | 0 | - | - | - | - | -
CCn1nc(CC(=O)Nc2ccc(-n3cnnn3)c(OC)c2)c2ccccc2c1=O | 0 | 0 | 17 | 0 | 0 | 0 | 17 | 0 | - | -
COc1ccc(C(=O)NNC(=S)NC(=O)/C=C/c2cccs2)cc1 | 0 | 0 | 0 | 0 | 0 | 0 | - | - | - | -
SMILES | NR5A2 inv ag | NCOA1 inh | GalR3 antagonist | NCOA2 inhibitor | COUP-TFII inh | SRC3 inh | GalR3 antag conf | CNG parental | VP16 Luc counter | COUP-TFII conf
O=C1c2ccc(Oc3cccc([N+](=O)[O-])c3)cc2C(=O)N1c1ccccn1 | 0 | 0 | 0 | 0 | 0 | 0 | - | - | - | -
O=C(Nc1ccn(Cc2c(F)c(F)cc(F)c2F)n1)c1ccc(COc2ccccc2Cl)cc1 | 0 | 0 | - | - | - | 0 | - | - | - | -
Cc1nc(CN(C)C(=O)c2cc(COc3ccc4ncccc4c3)on2)cs1 | 0 | 0 | 68 | 0 | 58 | 0 | 108 | 0 | 0 | 52
Cc1ccc(NC(=O)CN(C)C(=O)CCCN2C(=O)c3ccccc3C2=O)cc1 | 0 | 0 | 14 | 0 | 0 | 0 | 0 | 0 | - | -
Cn1c(=O)c2c(n(C)c1=O)n(C)c(=O)n2C | 0 | 0 | 0 | 0 | 0 | 0 | - | - | - | -
Cc1cccc(Cn2cc(CN3CC(N(C)CCCOC(=O)c4cc5ccccc5o4)CS3(=O)=O)nn2)c1 (stereo not drawn) | - | - | - | 0 | 0 | - | - | - | - | -
CCN(CC)S(=O)(=O)c1ccc(C(=O)Nc2ccc(Cc3ccncc3)cc2)cc1 | 0 | 0 | 34 | 0 | 51 | 0 | 76 | 0 | 0 | 56
CC1CN(C(=O)Nc2cccc(C(F)(F)F)c2)CC(C)O1 (stereo not drawn) | 0 | 0 | - | 0 | 0 | 0 | 0 | 0 | - | -
NS(=O)(=O)OCCCc1ccccc1 | 0 | 0 | 0 | 0 | 0 | 0 | - | - | - | -

Screening data as filed in PubChem.
